Screening results deposited in PubChem by University of Pittsburgh Molecular Library Screening Center.
The sample as a whole holds a higher share of hits than the screen did.
HIV RNase H inh-1: HIV-1 RT RNase H inhibitors, primary screen, biochemical, fluorescence; inhibition, % at 10 µM; RT-RNase H RNA/DNA duplex cleavage; actives 1.9% (n = 65,000); AID 565, 2006; in the data active = inhibition above about 50%
HIV RNase H inh-2: HIV-1 RT RNase H inhibitors, retest, confirmation, biochemical | shares compounds with HIV RNase H inh-1 | Recombinant RT RNase H, fluorescent RNA/DNA duplex cleavage | inhibition, % at 10 µM | actives 39% (n = 1,000) | AID 651, 2007; in the data active = inhibition above about 48%; inconclusive = no clear call, values can overlap the other calls
The depositor's hits bear a star; ? = inconclusive.

SMILES | HIV RNase H inh-1 | others
Cc1ccc(-c2nnn(CCC(=O)NC3CCCC3)n2)cc1 | 3
COC(=O)C(CC(=O)c1ccc(Br)cc1)n1ccnc1 (configuration not stated) | 79* | HIV RNase H inh-2=36
CC(=O)c1cccc(NC(=O)c2nccnc2C(=O)O)c1 | -1
CSc1ncc(Cl)c(C(=O)C(C#N)c2nc3c(C)cc(C)cc3c(=O)[nH]2)n1 (configuration not stated) | -18
CC(c1ccccc1)C1C(C#N)=C(N)OC2=C1C(=O)CC(C)(C)C2 (configuration not stated) | -7
O=C(Nc1nnc(-c2ccco2)s1)c1ccccc1 | 23
NC(=O)c1c(N)sc2c1CCCC2 | 35
Clc1ccc(-c2nnc3sc(-c4ccccn4)nn23)cc1 | -8
CCc1ccc2[nH]c(=O)c(CN(Cc3ccc4c(c3)OCO4)C(=O)c3ccco3)cc2c1 | 58* | HIV RNase H inh-2=20
Cc1c(NC(=O)Oc2ccccc2)sc(=S)n1C | 59* | HIV RNase H inh-2=6
c1ccc(-c2nn3c(-c4ccncc4)nnc3s2)nc1 | 64* | HIV RNase H inh-2=47
CCn1c(SCC(=O)c2cc(OC)ccc2OC)nnc1C1CC1 | 7
Nn1c(SCC(=O)NC2CCCCC2)nnc1-c1ccc(Cl)cc1 | 3
Cc1c(CCC#N)c(N2CCN(C3CCCCC3)CC2)n2c(nc3ccccc32)c1C#N | 12
COc1ccc(C2(NC(C)=O)CCN(C(=O)c3ccco3)CC2)cc1 | -2
Cc1ccc(C)n1-c1cccc(N)c1 | 20
Cc1ccc(C)c(-n2c(SCC(=O)NCC3CCCO3)nnc2-c2ccoc2C)c1 (configuration not stated) | -3
COc1ccc(Br)cc1C1N2CC3(C)CN1CC(C)(C2)C3=O (configuration not stated) | -8
CCn1c(SCC(=O)Nc2ccc(OCc3ccccc3)cc2)nnc1-c1ccco1 | 7
CCCn1c2c(c(O)c(C(=O)Nc3nc(C)cs3)c1=O)CCCC2 | -1
Cc1cc(NC(=O)CN2CCc3ccccc3C2)nc2c1c(=O)oc1ccccc12 | 58* | HIV RNase H inh-2=48
Cc1cccc(NC(=O)c2cc(NC(=O)c3ccco3)ccc2N2CCCCC2)c1 | 73* | HIV RNase H inh-2=?
CC(C)Cn1c(=O)c(C(=O)Nc2ccncc2)c(O)c2ccccc21 | 71* | HIV RNase H inh-2=47
COc1ccc(NC(=O)c2cc3n(n2)C(C(F)(F)F)CC(c2ccco2)N3)cc1 (configuration not stated) | 6
COc1ccc(C2=Nn3c(nnc3-c3ccccc3)SC2)cc1OC | -2
SMILES | HIV RNase H inh-1 | others
CCOC(=O)C1=C(N)OC2=C(C(=O)CC(C)(C)C2)C1c1ccco1 (configuration not stated) | -5
COC(=O)c1nc2n(n1)C(c1cc(OC)ccc1OC)C(C(=O)OC1CCCCC1)=C(C)N2 (configuration not stated) | -3
CC(C(=O)O)n1nc2ccccc2n1 (configuration not stated) | -24
Cc1sc2nc(SCC(=O)N3CCOCC3)[nH]c(=O)c2c1C | -4
COc1ccc(OC)c(C2CC(=O)Nc3cc(OC)c(OC)c(OC)c32)c1 (configuration not stated) | 6
C=CCN(CC=C)Cc1c[nH]c2ccccc12 | -1
O=C1CC(N2CCN(Cc3ccccc3)CC2)C(=O)N1c1ccccc1 (configuration not stated) | 13
CCOC(=O)N1CC=C2C(C#N)=C(N)C(C#N)(C#N)[C@H](c3ccsc3)[C@H]2C1 | 6
CCS(=O)(=O)N1CCCC(C(=O)NC2CCC(C)CC2)C1 (configuration not stated) | -31
CCOC(=O)N1CC=C2C(C#N)=C(N)C(C#N)(C#N)[C@H](c3ccc(OC(C)C)c(OCC)c3)[C@H]2C1 | 89* | HIV RNase H inh-2=76*
COC(=O)CSc1nc2c(c(-c3ccc(C)o3)c1C#N)CCCC2 | -48
Cc1ccc(-c2cc(C(F)F)n3ncc(C(=O)NCc4ccco4)c3n2)cc1 | 70* | HIV RNase H inh-2=74*
O=c1[nH]c2cc3c(cc2cc1CN(CCCO)Cc1nnnn1Cc1ccc(F)cc1)OCO3 | -23
CNC(=O)c1c(C)nc(SCC(=O)NCc2ccc(OC)cc2)c(C#N)c1-c1ccco1 | -1
Cc1ccc(C(=O)N2CCN(c3ccc(Cl)cc3)CC2)cc1 | 2
COc1cc(NC(=O)c2cc(C(C)C)on2)cc(OC)c1OC | -5
CC(=O)NC(=O)Nc1sc(=S)n(C)c1C | 17
COC(=O)c1sccc1NC(=O)c1ccc(Br)o1 | -32
C=CCN1CCN(C(c2ccccc2)c2nnnn2CCC(C)C)CC1 (configuration not stated) | 18
O=C(c1ccc(F)cc1)C1CCN(C(=O)N2CCOCC2)CC1 | 7
C=CCn1c(Cc2c[nH]c3ccccc23)n[nH]c1=S | 54* | HIV RNase H inh-2=20
CC1CCN(S(=O)(=O)c2ccc(NC(=O)CN3CCN(C)CC3)cc2)CC1 | 0
COc1cccc(C2C(C(=O)OC(C)C)=C(C)Nc3ncnn32)c1 (configuration not stated) | 4
O=c1[nH]c(CSc2nnc(NCCCN3CCOCC3)s2)nc2cc(Cl)ccc12 | 44
CC1(C)CC(=O)C2=C(C1)NC(=O)CC2c1ccc(N(CCC#N)CCC#N)cc1 (configuration not stated) | 0
SMILES | HIV RNase H inh-1 | others
COc1ccc(C(c2sc3nc(C)nn3c2O)N2CCCCC2)cc1 (configuration not stated) | -3
COCCCN=C(c1ccco1)n1c(=S)nc(-c2ccco2)n(CCCOC)c1=S | 63* | HIV RNase H inh-2=3
CCOC(=O)N1CCN(C(=O)CC(C(=O)N2CCc3ccccc32)n2ccnc2)CC1 (configuration not stated) | -4
CC(C)Cn1c2c(c(O)c(C(=O)Nc3nccs3)c1=O)CCCC2 | 35
c1csc(-c2nn3c(C4CCCCC4)nnc3s2)c1 | -10
Cc1cc(C)cc(Nc2ncc3c(n2)CCCC3=O)c1 | -16
c1coc(-c2nc3c4c5c(sc4ncn3n2)CCCC5)c1 | 4
CC(NC(=O)NCc1cccnc1)(C(F)(F)F)C(F)(F)F | -14
N#Cc1c2c(c(=S)n(-c3ccccc3)c1N)CCCC2 | 70*
CCOc1cc(C2c3c(oc4cc(C)c(Cl)cc4c3=O)C(=O)N2Cc2ccco2)ccc1O (configuration not stated) | 61* | HIV RNase H inh-2=58*
CCOc1ccccc1C1C(C#N)=C(N)SC(N)=C1C#N | -5
Cc1nn(-c2ccccc2)c(=S)n1-c1ccccc1 | 3
Cc1sc2nc(C(C)Sc3nnc(C)n3-c3ccccc3)[nH]c(=O)c2c1C (configuration not stated) | -9
Cc1ccc(NC(=O)c2c(-c3c(F)cccc3Cl)noc2C)cc1F | -2
Cc1cc(C(=O)Nc2sc(C)c(C)c2C#N)no1 | 23
COc1ccc(N2CCCCn3c2nc2c3c(=O)n(C)c(=O)n2C)cc1 | -1
O=c1oc2ccccc2c(O)c1CN1CCCCC1 | 1
CCCN(CCC)CCNc1c(N2CCN(C(=O)OCC)CC2)c(=O)c1=O | -16
CCc1nnc(NC(=O)CSc2nnc(CNc3ccc(Cl)cc3)o2)s1 | -1
N#Cc1cc(-c2ccccc2)nn1-c1ccccc1 | 91* | HIV RNase H inh-2=56*
Cc1ccc(N2C(=O)CC(N(O)C3CC(=O)N(c4ccc(C)cc4)C3=O)C2=O)cc1 (configuration not stated) | -23
